# Screening results (PubChem)
# Hits are enriched below; roughly 1.8% of the tested compounds scored in any of these assays.
# Vif-APOBEC3F blk – inhibitors of Vif-A3F interaction | HeLa A3F-eYFP + Vif (tagged APOBEC3F with the HIV-1 protein that degrades it), YFP fluorescence increase | Potency, µM (top dose mostly 46.1 µM), without a hit: at the highest dose activity, negative = active | hit rate 0.2% among 390,000 | AID 602313; also: % of control where 0% means no effect; nearly all actives have a fitted effect of over 65% in size
#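 Fluorescence increase (Ex 488/Em 500-530) after overnight compound treatment at 37 deg C flags inhibition of Vif-driven A3F-eYFP loss in stable HeLa A3F-eYFP/Vif cells seeded overnight beforehand.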
# TrxR1 substrate – is turned over as a substrate by rat TrxR1; purified TrxR1 substrate turnover, NADPH consumption readout; hit rate 0.01% among 390,000; AID 588456; Potency, µM (doses to about 114 µM), inactives show at the highest dose activity change, negative = substrate turnover; also: % is scaled to controls: 0 for no effect and ±100 for the full control effect; nearly all actives have a fitted effect of over 50% in size
#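 Rat TrxR1, dispensed at 90 nM, was prereduced with 400 uM NADPH (final) for 5 min at ~22 deg C, then incubated with compound 15 min before 400 uM selenite. A first-read NADPH fluorescence drop versus no-compound background flagged substrates.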
# VDR inh – blocks the human vitamin D receptor | P11473 | VDR-SRC2-3 peptide fluorescence polarization, 2 h | Potency, µM, for inactives: max response, negative = inhibition, most hits filed as inhibitors | hit rate 0.93% among 400,000 | AID 504847; also: % is scaled to controls: 0 for no effect and ±100 for the full control effect
# Target sequence (P11473 whole entry, looked up): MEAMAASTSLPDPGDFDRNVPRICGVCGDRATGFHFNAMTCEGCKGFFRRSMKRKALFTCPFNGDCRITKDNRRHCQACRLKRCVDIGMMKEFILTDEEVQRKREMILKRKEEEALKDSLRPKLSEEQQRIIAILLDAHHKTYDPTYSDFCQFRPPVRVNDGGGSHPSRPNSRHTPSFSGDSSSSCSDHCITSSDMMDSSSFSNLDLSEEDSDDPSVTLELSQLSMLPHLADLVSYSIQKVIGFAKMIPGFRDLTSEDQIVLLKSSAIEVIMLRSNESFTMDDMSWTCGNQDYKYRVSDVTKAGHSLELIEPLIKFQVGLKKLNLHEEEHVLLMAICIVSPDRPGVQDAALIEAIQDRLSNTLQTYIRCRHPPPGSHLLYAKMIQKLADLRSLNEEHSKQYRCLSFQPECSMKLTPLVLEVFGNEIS
#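 After 23 nl compound addition and a short centrifugation, plates sat for 2 hours at ambient temperature; polarization of fluorescence then indicated loss of VDR binding to peptide SRC2-3.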
# Vif-A3G inh – blocks the Vif interaction with human APOBEC3G. HeLa A3G-eYFP + Vif (tagged APOBEC3G with the HIV-1 protein that degrades it), YFP fluorescence, overnight. Potency, µM (top dose mostly 46.1 µM), without a hit: at the highest dose activity, negative = active, most hits filed as inhibitors. hit rate 0.076% among 410,000. AID 602310; also: % is scaled to controls: 0 for no effect and ±100 for the full control effect; nearly all actives have a fitted effect of over 60% in size
#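 Read-out is eYFP fluorescence (Ex 488/Em 500-530) from Vif-expressing HeLa A3G-eYFP cells; more signal means A3G escaped Vif-mediated degradation. Cells plated overnight, compound pinned in, incubated overnight at 37 deg C.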
# TrxR1 inh – rat TrxR1 inhibition. recombinant rTrxR1, NADPH fluorescence consumption, selenite substrate. Potency, µM (top dose mostly 114 µM), without a hit: top-dose activity change, negative = inhibition, actives largely listed as inhibitors. AID 588453. hit rate 1% among 390,000. O89049; also: % is scaled to controls: 0 for no effect and ±100 for the full control effect; nearly all actives have a fitted effect of over 65% in size
#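 Rat TrxR1 (90 nM in the dispensed reagent) was pre-reduced with 400 uM NADPH for 5 min at room temperature, then incubated with compound for 15 min. After 400 uM selenite was added, NADPH fluorescence (Ex 340/Em 450 nm) was followed for 8 min.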
# * marks the source's active call; other numbers are inactive results; ? = inconclusive; . = no result shown; ! = not confirmed by another sample; [ ] = remark or other dose. Calls follow the shape of the dose curve; as a rule, active = well fitted curve in the direction sought with a large enough effect; inconclusive = small, poorly fitted or top-dose-only effect, or another doubt; inactive = no such curve, though single readings can be large; an effect the other way counts as inactive or inconclusive. Potency is read from the fitted curve at half-maximal effect.
SMILES,Vif-APOBEC3F blk,TrxR1 substrate,VDR inh,Vif-A3G inh,TrxR1 inh
CCOc1ccccc1C=NNC(=O)c1cccc2ccccc12,1.3%,9.0%[57.1 µM],-16.6%,-9.4%,7.3%[57.1 µM]
CC(=O)CCS(=O)(=O)c1ccc(NC(C)=O)cc1,-4.5%,11.9%,-13.6%,-1.1%,39.8µM*
C1=CC2c3ccccc3NC(c3ccncc3)C2C1 (centres undefined),-13.3%,-1.7%,?,2.6%,7.94µM*
COc1ccc(CNc2nc(N)nc3nc[nH]c23)cc1,.,2.4%,12.3%,-2.4%,7.1%
Cc1ccc(-c2ccc(C(=O)NCc3ccc(Cl)cc3)o2)c2ccccc12,-7.3%,11.6%,?,-18.6%,31.6µM*
Cc1ccc(-c2csc3ncnc(Sc4nnnn4-c4ccccc4)c23)cc1,.,3.3%,.,?,25.1%
COc1ccc(N2C(=O)CC(Sc3nc(C)c4c(n3)CCCC4)C2=O)cc1 (centres undefined),-3.1%,-2.6%,-8.5%,?,-4.6%
COc1ccc(-c2csc(NC(=S)NC(=O)/C=C/c3ccco3)n2)cc1OC,-1.6%,-7.3%,-7.5%,?,-5.8%
C=CCOc1ccc(/C=C\c2nc(O)c([N+](=O)[O-])c(=O)[nH]2)cc1OC,1.8%,-23.7%,?,-0.4%,?
C/C=C1\COC(C(=O)NCCN2CCOCC2)(C(F)(F)F)C=C1C=C1CCCCC1 (centres undefined),.,-6.4%,-12.9%,0.1%,?
COc1ccc(CCNc2nc(C)c(C(C)=O)s2)cc1OC,0.6%,-3.9%,39.8µM*,-2.8%,-14.2%
Cn1c(=NC(=O)CCl)sc2ccccc21,5.0%,-3.8%,5.8%,-27.2%,35.5µM*
CCOP(=O)(OCC)C(C#N)=C1SCN(c2ccc(Cl)cc2)CS1,.,-7.9%,?,-1.2%,12.6µM*
Nc1cc(N)[nH]c(=S)n1,.,-6.0%,.,4.4%,-8.6%
CCC(=O)OC1(C)C(=O)C=C2C=C(CCCNC(=O)OC(C)(C)C)OC=C2C1=O (centres undefined),.,.,2.5%,.,.
Cc1ccc(/C=C/C(=O)c2ccc(C)cc2)cc1,-5.3%,-0.8%[57.1 µM],?,-1.4%,-4.8%[57.1 µM]
N#C/C(=C\c1cc(O)c(O)c(O)c1)C(N)=O,0.5%,-19.9%,-10.7%,4.4%,-16.8%
Cc1ccc(NC(=S)NNC(=O)Nc2ccccc2)cc1,1.9%,3.8%,4.4%,0.3%,7.9%[57.1 µM]
Cc1nc2ccccc2nc1/C=C/c1ccc(N(C)C)cc1,.,-11.7%,.,?,?
c1ccc(OCc2nnc3sc(C4COc5ccccc5O4)nn23)cc1 (centres undefined),0.9%,-9.0%[57.1 µM],70.8µM*,-1.6%,-9.1%[57.1 µM]
CC1=C(C(N)=O)C(c2cccs2)n2ncnc2N1 (centres undefined),-19.6%,21.0%,23.6%,-1.3%,20.1%
CCOc1ccc(CCNC(=O)/C=C/c2ccco2)cc1OCC,4.4%,4.6%,-4.8%,1.6%,20µM*
O=C1c2ccccc2C(=O)c2c(O)c(O)cc(O)c21,-4.6%,-1.1%,50.1µM*!,-0.5%,-6.3%
CCc1cccc2c(C(O)(c3c[nH]c4c(CC)cccc34)c3c[nH]c4c(CC)cccc34)c[nH]c12,.,2.9%,.,-3.0%,6.4%
CCCSc1nc(NCc2ccco2)c2c3c(sc2n1)COC(C)(C)C3,-12.0%,-9.8%,-7.5%,-8.7%,44.7µM*
SMILES,Vif-APOBEC3F blk,TrxR1 substrate,VDR inh,Vif-A3G inh,TrxR1 inh
Cc1ccc(NC(=O)CCCN2C(=O)/C(=C/C=C/c3ccccc3)SC2=S)cc1,0.0%,-15.9%,2.6%,-5.1%,?
CC1(C)CC(=O)c2cc(C(=O)Nc3cccc4ccccc34)c(=O)[nH]c2C1,.,2.4%,.,5.8%,11.0%
COc1ccc(C(NC(=O)/C=C/c2ccco2)c2ccc(OC)cc2)cc1,-1.4%,0.3%,?,0.6%,25.1µM*
COc1ccc(S(=O)(=O)N2CCN(C(=O)/C=C/c3ccco3)CC2)cc1,-4.3%,-1.6%,-6.1%,-3.7%,12.6µM*
COc1ccc(CCNc2nc(-c3ccc(F)cc3)c(CC(=O)O)s2)cc1OC,-12.4%,1.5%,79.4µM*,-0.9%,-14.9%
Cc1ccc(S(=O)(=O)Nc2nc3ccccc3nc2N2CCOCC2)cc1,-11.7%,-5.9%[2.29 µM],14.1%,0.1%,-8.3%[2.29 µM]
Cc1cccc(OCCn2c(CCNC(=O)C3CCCCC3)nc3ccccc32)c1,.,12.0%[0.0914 µM],-6.6%,-0.5%,-8.0%
O=[N+]([O-])c1ccc(Cl)c2c1C1C=CCC1C(c1ccccn1)N2 (centres undefined),6.9%,0.1%[57.1 µM],?,-12.9%,?
CC(=O)[C@]1(O)Cc2c(O)c3c(c(O)c2[C@@H](O[C@H]2C[C@H](N)[C@H](O)[C@H](C)O2)C1)C(=O)c1c(O)cccc1C3=O,.,.,1.0%,.,.
CCOc1ccc(CC2NCCc3cc(OCC)c(OCC)cc32)cc1OCC (centres undefined),-2.3%,4.8%,?,2.2%,50.1µM*
O=C(NCCCc1nc2ccccc2n1Cc1ccccc1Cl)c1ccco1,1.3%,-0.3%,15.5%,0.8%,-0.4%
O=[N+]([O-])c1ccc(N/N=C\c2cccn2-c2ccccc2)nc1,?,-2.7%,-2.5%,11.2µM*,-2.1%
O=C1C=CC(=O)c2c(O)c(N3CCN(CCO)CC3)c(Cl)c(O)c21,2.0%,56.2µM*,8.91µM*,6.3%,17.8%
Cc1nn2c3c(cnc2c1-c1ccc(F)cc1)C(=O)CC(c1ccccc1)C3 (centres undefined),-5.1%,-8.3%,-13.4%,-0.5%,2.0%
CCCCSc1nc(NCc2ccco2)c2c3c(sc2n1)COC(C)(C)C3,-4.0%,4.8%,-3.2%,1.3%,-11.9%
COC(=O)[C@H](CC(C)C)NS(=O)(=O)NC(=O)OC(C)(C)C,.,7.3%,.,-0.6%,9.6%
COc1ccc(OCc2cn(CC(=O)c3ccc(O)cc3)nn2)cc1,4.2%,-1.8%,3.2%,0.1%,-12.5%
Fc1ccccc1-n1[nH]nnc1=S,0.4%,-8.8%,44.7µM*,0.8%,?
O=C(O)c1ccc(-c2nc(-c3ccc(Cl)cc3Cl)cs2)cc1,9.1%,5.5%,19.4%,-5.3%,5.0%
C[C@@H]1C(SC2Cn3cnc[n+]3C2)=C(C(=O)[O-])N2C(=O)[C@H]([C@@H](C)O)[C@@H]12 (some centres undefined),.,.,-3.5%,.,.
CN1/C(=C\C(=O)c2ccco2)C(C)(C)c2ccccc21,-0.3%,2.4%[57.1 µM],?,?,10µM*
COc1cccc(N2CCN(C(=O)c3cnn(-c4ccc(C)cc4C)c3C3CCN(C(=O)OC(C)(C)C)CC3)CC2)c1,1.8%,-6.8%,0.1%,2.1%,12.2%
Cc1ccccc1CS(=O)(=O)c1ccc(C(=O)N2CCC(C)CC2)cc1[N+](=O)[O-],-5.7%,7.1%,-3.9%,8.8%,9.7%[57.1 µM]
COc1ccc(NC(=O)c2cc(-c3ccco3)nc3ccccc23)cn1,?,12.3%,?,-19.3%,17.8µM*
